From the supplement of paper PMC10849652
About 8,800 targets were measured; listed, in parts, are those with a hit and a random draw of the rest. About 0.5% of all pairs of compound and target were hits. A number with no mark means an inactive call.

Key:
Assay in all cases: log2 fold change, soluble protein after heating vs DMSO (PISA); higher = thermal stabilisation; K562 lysate, 10 uM; active = over 0.2 and 3.5 SD of the protein, either way, in both replicates (recomputed)
Tubastatin A = compound: CN1CCc2c(c3ccccc3n2Cc2ccc(C(=O)NO)cc2)C1 [Tubastatin A]
Method in brief: (§1)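 Quantification was by TMTpro 16plex LC-MS/MS with equalised channel sums, applied to the supernatant after 21,000xg for 90 min. Samples were crude K562 extract at 1 mg/mL protein in PBS pH 7.4 with 1 mM MgCl2, treated with 10 μM compound for 30 min, heated for 3 min across 48°C-58°C, pooled and brought to 0.5% NP-40 at 4°C. Values are log-two fold changes in thermal stability relative to solvent controls, from duplicates.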

alisertib = compound: COc1cc(Nc2ncc3c(n2)-c2ccc(Cl)cc2C(c2c(F)cccc2OC)=NC3)ccc1C(=O)O [alisertib]
Method in brief: as §1

gefitinib = compound: COc1cc2ncnc(Nc3ccc(F)c(Cl)c3)c2cc1OCCCN1CCOCC1 [gefitinib]
Method in brief: as §1

defactinib = compound: CNC(=O)c1ccc(Nc2ncc(C(F)(F)F)c(NCc3nccnc3N(C)S(C)(=O)=O)n2)cc1 [defactinib]
Method in brief: as §1

[1] = compound: CNc1nc(-c2ccc3c(N)n[nH]c3c2)cc(N2C[C@@H](C(=O)NC3CCCCC3)CC[C@H]2C)n1
Method in brief: as §1

encorafenib = compound: COC(=O)N[C@@H](C)CNc1nccc(-c2cn(C(C)C)nc2-c2cc(Cl)cc(NS(C)(=O)=O)c2F)n1 [encorafenib]
Method in brief: as §1

[2] = compound: COC(=O)[C@H](CCSC)NC(=O)C1=C(C=C(C=C1)NC[C@H](CS)N)C2=CC=CC=C2
Method in brief: as §1

[3] = compound: COc1cc2nc(-c3cc(F)ccc3O)nc(N[C@@H]3CNC[C@H]3C(C)(C)O)c2cc1OC
Method in brief: as §1

lapatinib = compound: CS(=O)(=O)CCNCc1ccc(-c2ccc3ncnc(Nc4ccc(OCc5cccc(F)c5)c(Cl)c4)c3c2)o1 [lapatinib]
Method in brief: as §1

pictilisib = compound: CS(=O)(=O)N1CCN(Cc2cc3nc(-c4cccc5[nH]ncc45)nc(N4CCOCC4)c3s2)CC1 [pictilisib]
Method in brief: as §1

duvelisib = compound: C[C@H](Nc1ncnc2nc[nH]c12)c1cc2cccc(Cl)c2c(=O)n1-c1ccccc1 [duvelisib]
Method in brief: as §1

tozasertib = compound: Cc1cc(Nc2cc(N3CCN(C)CC3)nc(Sc3ccc(NC(=O)C4CC4)cc3)n2)n[nH]1 [tozasertib]
Method in brief: as §1

bafetinib = compound: Cc1ccc(NC(=O)c2ccc(CN3CC[C@H](N(C)C)C3)c(C(F)(F)F)c2)cc1Nc1nccc(-c2cncnc2)n1 [bafetinib]
Method in brief: as §1

alvocidib = compound: CN1CC[C@H](c2c(O)cc(O)c3c(=O)cc(-c4ccccc4Cl)oc23)[C@H](O)C1 [alvocidib]
Method in brief: as §1

[4] = compound: CNC(=O)C1=CC=CC=C1NC2=NC(=NC=C2Cl)NC3=C(C=C(C=C3)N4CCOCC4)OC
Method in brief: as §1

crizotinib = compound: C[C@@H](Oc1cc(-c2cnn(C3CCNCC3)c2)cnc1N)c1c(Cl)ccc(F)c1Cl [crizotinib]
Method in brief: as §1

[5] = compound: C[C@H](C1=CC=C(C=C1)C(=O)NC2=C3C=CNC3=NC=C2)N
Method in brief: as §1

gandotinib = compound: Cc1cc(Nc2cc(CN3CCOCC3)c3nc(C)c(Cc4ccc(Cl)cc4F)n3n2)n[nH]1 [gandotinib]
Method in brief: as §1

doramapimod = compound: Cc1ccc(-n2nc(C(C)(C)C)cc2NC(=O)Nc2ccc(OCCN3CCOCC3)c3ccccc23)cc1 [doramapimod]
Method in brief: as §1

[6] = compound: Cc1cccc(CC(=O)N2CCc3c2ccc(-c2cn(C)c4ncnc(N)c24)c3F)n1
Method in brief: as §1

Sequence of UniProt P13533 (P13533 whole entry, looked up): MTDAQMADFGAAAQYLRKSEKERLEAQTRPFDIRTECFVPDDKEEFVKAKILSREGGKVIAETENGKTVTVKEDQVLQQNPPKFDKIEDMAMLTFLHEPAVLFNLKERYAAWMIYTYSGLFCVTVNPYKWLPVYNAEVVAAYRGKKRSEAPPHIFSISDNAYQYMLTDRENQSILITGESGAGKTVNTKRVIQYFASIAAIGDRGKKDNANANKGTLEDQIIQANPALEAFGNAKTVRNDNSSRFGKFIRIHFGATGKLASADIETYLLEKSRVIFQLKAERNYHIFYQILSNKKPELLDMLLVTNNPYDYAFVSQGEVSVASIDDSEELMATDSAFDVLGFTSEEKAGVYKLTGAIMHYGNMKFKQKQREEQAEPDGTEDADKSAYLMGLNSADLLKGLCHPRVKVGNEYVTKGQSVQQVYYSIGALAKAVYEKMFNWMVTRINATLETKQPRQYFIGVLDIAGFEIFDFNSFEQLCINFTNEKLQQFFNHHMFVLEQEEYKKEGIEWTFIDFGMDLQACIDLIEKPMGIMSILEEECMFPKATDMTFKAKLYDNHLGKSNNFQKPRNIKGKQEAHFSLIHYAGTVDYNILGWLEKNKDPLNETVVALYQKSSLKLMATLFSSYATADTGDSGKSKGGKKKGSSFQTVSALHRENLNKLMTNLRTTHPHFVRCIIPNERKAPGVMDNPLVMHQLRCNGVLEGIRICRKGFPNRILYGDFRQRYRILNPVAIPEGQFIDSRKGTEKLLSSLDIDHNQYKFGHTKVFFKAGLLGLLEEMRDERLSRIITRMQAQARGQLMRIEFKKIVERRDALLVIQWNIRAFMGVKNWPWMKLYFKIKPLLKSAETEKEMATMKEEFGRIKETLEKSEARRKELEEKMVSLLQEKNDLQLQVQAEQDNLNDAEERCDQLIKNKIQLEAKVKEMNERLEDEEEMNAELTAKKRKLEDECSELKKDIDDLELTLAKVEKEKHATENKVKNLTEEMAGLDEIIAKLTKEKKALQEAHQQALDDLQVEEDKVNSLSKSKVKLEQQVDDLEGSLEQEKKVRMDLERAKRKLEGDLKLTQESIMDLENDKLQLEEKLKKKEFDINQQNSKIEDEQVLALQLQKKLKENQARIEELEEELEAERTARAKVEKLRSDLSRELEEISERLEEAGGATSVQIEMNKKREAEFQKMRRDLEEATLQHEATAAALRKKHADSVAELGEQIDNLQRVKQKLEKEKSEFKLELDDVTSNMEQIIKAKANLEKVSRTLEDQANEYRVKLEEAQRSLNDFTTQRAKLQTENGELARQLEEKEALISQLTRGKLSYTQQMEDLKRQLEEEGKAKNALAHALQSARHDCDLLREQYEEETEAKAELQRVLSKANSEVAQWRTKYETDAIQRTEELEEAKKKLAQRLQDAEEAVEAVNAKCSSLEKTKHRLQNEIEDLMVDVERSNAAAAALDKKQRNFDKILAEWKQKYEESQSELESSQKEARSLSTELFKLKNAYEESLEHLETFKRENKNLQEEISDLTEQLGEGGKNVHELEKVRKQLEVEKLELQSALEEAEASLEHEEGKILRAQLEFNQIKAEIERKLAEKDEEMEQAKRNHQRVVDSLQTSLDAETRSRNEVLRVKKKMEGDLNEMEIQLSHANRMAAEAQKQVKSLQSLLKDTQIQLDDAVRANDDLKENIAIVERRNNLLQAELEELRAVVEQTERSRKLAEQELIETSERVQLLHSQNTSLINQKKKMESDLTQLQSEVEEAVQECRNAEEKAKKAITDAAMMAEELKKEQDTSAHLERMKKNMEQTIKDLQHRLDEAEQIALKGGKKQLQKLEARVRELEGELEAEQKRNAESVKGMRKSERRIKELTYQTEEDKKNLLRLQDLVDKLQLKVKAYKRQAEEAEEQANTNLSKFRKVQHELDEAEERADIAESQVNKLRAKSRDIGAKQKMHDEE
Sequence of UniProt P84157 (P84157 whole entry, looked up): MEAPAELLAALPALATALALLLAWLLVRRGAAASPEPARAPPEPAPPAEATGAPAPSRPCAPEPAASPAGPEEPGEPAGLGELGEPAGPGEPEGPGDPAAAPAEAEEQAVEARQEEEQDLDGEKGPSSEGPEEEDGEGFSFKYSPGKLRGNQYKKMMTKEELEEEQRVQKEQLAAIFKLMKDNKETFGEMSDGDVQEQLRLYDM
Sequence of UniProt Q6N069 (Q6N069 whole entry, looked up): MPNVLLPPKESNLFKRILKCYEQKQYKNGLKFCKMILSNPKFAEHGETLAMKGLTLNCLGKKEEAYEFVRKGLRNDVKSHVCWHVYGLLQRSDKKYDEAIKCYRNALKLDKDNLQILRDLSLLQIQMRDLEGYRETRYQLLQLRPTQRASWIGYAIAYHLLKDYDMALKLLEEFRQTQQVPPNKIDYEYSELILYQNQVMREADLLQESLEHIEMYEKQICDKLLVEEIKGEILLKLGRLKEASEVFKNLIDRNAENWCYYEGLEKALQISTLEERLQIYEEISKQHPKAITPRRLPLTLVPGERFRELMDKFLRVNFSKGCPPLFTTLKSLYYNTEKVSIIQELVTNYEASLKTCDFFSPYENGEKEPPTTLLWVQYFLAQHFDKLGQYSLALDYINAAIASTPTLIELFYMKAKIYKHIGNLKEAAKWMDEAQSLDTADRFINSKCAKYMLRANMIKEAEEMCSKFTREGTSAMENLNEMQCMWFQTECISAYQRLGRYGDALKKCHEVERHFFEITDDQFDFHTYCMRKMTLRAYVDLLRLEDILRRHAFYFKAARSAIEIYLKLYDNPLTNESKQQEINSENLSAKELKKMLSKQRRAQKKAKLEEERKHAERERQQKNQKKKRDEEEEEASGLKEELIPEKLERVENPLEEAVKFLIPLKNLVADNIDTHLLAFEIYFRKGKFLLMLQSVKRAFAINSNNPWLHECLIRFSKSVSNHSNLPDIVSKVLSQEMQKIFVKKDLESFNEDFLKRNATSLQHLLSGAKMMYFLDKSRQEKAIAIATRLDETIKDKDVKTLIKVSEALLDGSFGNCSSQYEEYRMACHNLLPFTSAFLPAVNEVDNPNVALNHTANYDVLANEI
Sequence of UniProt Q9BXW6 (Q9BXW6 whole entry, looked up): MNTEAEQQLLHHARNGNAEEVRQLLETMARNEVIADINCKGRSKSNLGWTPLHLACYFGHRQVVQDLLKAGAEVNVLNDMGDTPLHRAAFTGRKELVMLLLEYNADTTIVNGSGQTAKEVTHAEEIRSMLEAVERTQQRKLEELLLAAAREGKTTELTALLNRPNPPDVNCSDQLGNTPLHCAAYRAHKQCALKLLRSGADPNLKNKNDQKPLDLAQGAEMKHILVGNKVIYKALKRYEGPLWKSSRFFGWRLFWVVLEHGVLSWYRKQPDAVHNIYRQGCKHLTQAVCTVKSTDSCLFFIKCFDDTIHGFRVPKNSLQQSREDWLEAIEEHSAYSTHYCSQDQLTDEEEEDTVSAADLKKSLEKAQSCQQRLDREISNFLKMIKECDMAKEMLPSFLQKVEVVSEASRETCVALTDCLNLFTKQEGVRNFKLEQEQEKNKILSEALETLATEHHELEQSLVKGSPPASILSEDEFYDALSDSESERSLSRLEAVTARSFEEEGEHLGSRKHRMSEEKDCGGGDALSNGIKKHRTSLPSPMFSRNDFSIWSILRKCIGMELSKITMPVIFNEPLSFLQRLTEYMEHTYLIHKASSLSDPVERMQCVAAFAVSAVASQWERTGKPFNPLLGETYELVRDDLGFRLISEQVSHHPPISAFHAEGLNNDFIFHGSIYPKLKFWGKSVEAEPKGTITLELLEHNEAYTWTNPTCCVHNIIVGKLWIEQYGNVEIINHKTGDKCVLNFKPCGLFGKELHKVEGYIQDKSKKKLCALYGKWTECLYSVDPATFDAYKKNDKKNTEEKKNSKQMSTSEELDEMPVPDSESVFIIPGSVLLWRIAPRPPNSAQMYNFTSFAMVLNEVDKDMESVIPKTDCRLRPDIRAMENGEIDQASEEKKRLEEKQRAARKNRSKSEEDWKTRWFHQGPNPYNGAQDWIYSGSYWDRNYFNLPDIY

Target	log2 fold change (Tubastatin A)	log2 fold change (alisertib)	log2 fold change (gefitinib)	log2 fold change (defactinib)	log2 fold change [1]	log2 fold change (encorafenib)	log2 fold change [2]	log2 fold change [3]	log2 fold change (lapatinib)	log2 fold change (pictilisib)	log2 fold change (duvelisib)	log2 fold change (tozasertib)	log2 fold change (bafetinib)	log2 fold change (alvocidib)	log2 fold change [4]	log2 fold change (crizotinib)	log2 fold change [5]	log2 fold change (gandotinib)	log2 fold change (doramapimod)	log2 fold change [6]
MUC5AC (UniProt P98088)	-0.03	-0.233	0.013																	
NAA16 (UniProt Q6N069)	-0.097	0.11	0.142	0.086	-0.05	0.062	0.169	-0.03	0.048	-0.108	0.029	-0.016	0.022							
OSBPL1A (UniProt Q9BXW6)		-0.071	0.135		0.099			0.048	-0.035	-0.051	0.072		-0.077	-0.035	0.091	-0.014	-0.079	0.069	0.019	0.102
NPLOC4 (UniProt I3L3I1)					0.799	0.014	-0.143			0.145	0.038	-0.216	-0.214			-0.53			-0.002	
MYH6 (UniProt P13533)	0.142					-0.048	0.082	0.206	-0.111	-1.52 (active)		0.009	-0.132		-0.06	-0.097			-0.245	
NTMT1 (UniProt S4R338)								0.045	0.082											
MXRA7 (UniProt P84157)	-0.056	-0.19	0.177	-0.239	0.131	0.051	-0.028	-0.009	-0.039		0.056	-0.05		-0.002	-0.052	0.103	-0.149	-0.008	0.041	0.096
